Measured values taken from PubChem BioAssay AID1159580 (chemical genetic matrix, 2015).
In all, about 5,500 compounds went through this assay and about 2,000 (36%) were called active. Another 18% or so got no clear call; they are omitted. Cut-off read from the data, not from the text of the source: active = normalized growth mostly below about 0.91 (no sharp cut-off); inconclusive = no clear call, values can overlap the other calls; inactive = mostly above about 0.92. Some of the results follow.

Test: chemical genetic growth profiling, strain panel (AID 1159580);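 note: tested at 20 µM; growth read once vehicle control cultures reached saturation at 30 °C; 1 = growth at the plate median or of vehicle wells; lower values mean less growth of the strain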
Conditions: S. cerevisiae deletion strains, growth OD

Measured: normalized growth

CCCCCC[C@@H]([C@@H](C)O)n1cnc2c(N)ncnc21
inactive: locus YAL040C, strain CLN3, hits give low values 1.02 | locus YCL061C, strain MRC1 (second series), hits give low values 1 | locus YDR150W, strain NUM1, hits give low values 1.01 | locus YDR363W, strain ESC2, hits give low values 1 | locus YER002W, strain NOP16, hits give low values 1.01 | locus YGR229C, strain SMI1, hits give low values 0.945 | locus YJR075W, strain HOC1, hits give low values 0.99 | locus YMR263W, strain SAP30, hits give low values 1 | locus YNL128W, strain TEP1, hits give low values 0.992 | locus YNL175C, strain NOP13, hits give low values 1.02 | locus YNL197C, strain WHI3, hits give low values 1.01 | locus YNL224C, strain SQS1, hits give low values 0.992 | locus YOR083W, strain WHI5 (second series), hits give low values 1.06 | locus YPL241C, strain CIN2, hits give low values 1

CC(C)CSc1nnc(CSCc2nc(-c3ccc(Cl)cc3)cs2)n1C
inactive: locus YAR019C, strain CDC15, hits give low values 0.979 | locus YBL105C, strain PKC1, hits give low values 0.964 | locus YBR135W, strain CKS1, hits give low values 0.968 | locus YBR136W, strain MEC1, hits give low values 0.964 | locus YBR160W, strain CDC28, hits give low values 0.97 | locus YDL017W, strain CDC7, hits give low values 0.974 | locus YDL028C, strain MPS1, hits give low values 0.966 | locus YDL101C, strain DUN1, hits give low values 0.958 | locus YDL108W, strain KIN28, hits give low values 0.96 | locus YDL132W, strain cdc53, hits give low values 0.961 | locus YDL214C, strain PRR2, hits give low values 0.94 | locus YDR052C, strain DBF4, hits give low values 0.974 | locus YDR054C, strain cdc34, hits give low values 0.968 | locus YDR226W, strain ADK1, hits give low values 0.974 | locus YDR477W, strain SNF1, hits give low values 0.965 | locus YER123W, strain YCK3, hits give low values 0.913 | locus YER133W, strain GLC7, hits give low values 0.954 | locus YFL009W, strain cdc4, hits give low values 0.976 | locus YFL029C, strain CAK1, hits give low values 0.973 | locus YFR003C, strain YPI1, hits give low values 0.965 | locus YFR019W, strain FAB1, hits give low values 0.946 | locus YFR028C, strain CDC14, hits give low values 0.97 | locus YGR040W, strain KSS1, hits give low values 0.931 | locus YGR052W, strain FMP48, hits give low values 0.979 | locus YGR092W, strain DBF2, hits give low values 0.981 | locus YHR030C, strain SLT2, hits give low values 1.03 | locus YHR079C, strain IRE1, hits give low values 1.06 | locus YHR082C, strain KSP1, hits give low values 1.03 | locus YHR205W, strain SCH9, hits give low values 0.988 | locus YIL147C, strain SLN1, hits give low values 0.962 | locus YJL095W, strain BCK1, hits give low values 0.956 | locus YJL128C, strain PBS2, hits give low values 0.929 | locus YJL157C, strain FAR1, hits give low values 0.956 | locus YJR016C, strain ILV3, hits give low values 0.971 | locus YJR066W, strain TOR1 (second series), hits give low values 0.961 | locus YJR066W, strain TOR1, hits give low values 1.05 | locus YKL048C, strain ELM1, hits give low values 0.954 | locus YKL067W, strain YNK1, hits give low values 0.95 | locus YKL101W, strain HSL1, hits give low values 0.925 | locus YKL193C, strain SDS22, hits give low values 0.971 | locus YKL203C, strain TOR2, hits give low values 1.02 | locus YLR113W, strain HOG1, hits give low values 0.865 | locus YLR133W, strain CKI1, hits give low values 0.927 | locus YLR403W, strain SFP1, hits give low values 0.948 | locus YML070W, strain DAK1, hits give low values 0.929 | locus YMR001C, strain CDC5, hits give low values 0.973 | locus YMR205C, strain PFK2 (second series), hits give low values 0.961 | locus YMR277W, strain FCP1, hits give low values 0.966 | locus YNL006W, strain LST8, hits give low values 0.979 | locus YNL020C, strain ARK1, hits give low values 0.941 | locus YNL161W, strain CBK1, hits give low values 0.973 | locus YNL183C, strain NPR1, hits give low values 1.01 | locus YNL207W, strain RIO2, hits give low values 0.967 | locus YNL222W, strain SSU72, hits give low values 0.972 | locus YNL307C, strain MCK1 (second series), hits give low values 0.974 | locus YOL078W, strain AVO1, hits give low values 0.964 | locus YOL136C, strain PFK27, hits give low values 0.882 | locus YOR061W, strain CKA2, hits give low values 0.939 | locus YOR119C, strain RIO1, hits give low values 1.01 | locus YOR231W, strain MKK1, hits give low values 0.944 | locus YOR329C, strain SCD5, hits give low values 0.974 | locus YPL031C, strain PHO85, hits give low values 0.95 | locus YPL153C, strain RAD53, hits give low values 0.96 | locus YPL204W, strain HRR25, hits give low values 0.917 | locus YPL209C, strain IPL1, hits give low values 0.974 | locus YPL256C, strain CLN2, hits give low values 0.999 | locus YPR025C, strain CCL1, hits give low values 0.969 | locus YPR106W, strain ISR1, hits give low values 0.962 | locus YPR111W, strain DBF20, hits give low values 0.95 | strain NNK1, hits give low values 0.966 | strain TSCII, hits give low values 0.969
